The target in the test is PAS domain-containing serine/threonine-protein kinase (Homo sapiens) (UniProt Q96RG2). The settings on record: at 1 µM.
Sequence of PAS domain-containing serine/threonine-protein kinase (Homo sapiens) (Q96RG2 whole entry, the tested form may be a part): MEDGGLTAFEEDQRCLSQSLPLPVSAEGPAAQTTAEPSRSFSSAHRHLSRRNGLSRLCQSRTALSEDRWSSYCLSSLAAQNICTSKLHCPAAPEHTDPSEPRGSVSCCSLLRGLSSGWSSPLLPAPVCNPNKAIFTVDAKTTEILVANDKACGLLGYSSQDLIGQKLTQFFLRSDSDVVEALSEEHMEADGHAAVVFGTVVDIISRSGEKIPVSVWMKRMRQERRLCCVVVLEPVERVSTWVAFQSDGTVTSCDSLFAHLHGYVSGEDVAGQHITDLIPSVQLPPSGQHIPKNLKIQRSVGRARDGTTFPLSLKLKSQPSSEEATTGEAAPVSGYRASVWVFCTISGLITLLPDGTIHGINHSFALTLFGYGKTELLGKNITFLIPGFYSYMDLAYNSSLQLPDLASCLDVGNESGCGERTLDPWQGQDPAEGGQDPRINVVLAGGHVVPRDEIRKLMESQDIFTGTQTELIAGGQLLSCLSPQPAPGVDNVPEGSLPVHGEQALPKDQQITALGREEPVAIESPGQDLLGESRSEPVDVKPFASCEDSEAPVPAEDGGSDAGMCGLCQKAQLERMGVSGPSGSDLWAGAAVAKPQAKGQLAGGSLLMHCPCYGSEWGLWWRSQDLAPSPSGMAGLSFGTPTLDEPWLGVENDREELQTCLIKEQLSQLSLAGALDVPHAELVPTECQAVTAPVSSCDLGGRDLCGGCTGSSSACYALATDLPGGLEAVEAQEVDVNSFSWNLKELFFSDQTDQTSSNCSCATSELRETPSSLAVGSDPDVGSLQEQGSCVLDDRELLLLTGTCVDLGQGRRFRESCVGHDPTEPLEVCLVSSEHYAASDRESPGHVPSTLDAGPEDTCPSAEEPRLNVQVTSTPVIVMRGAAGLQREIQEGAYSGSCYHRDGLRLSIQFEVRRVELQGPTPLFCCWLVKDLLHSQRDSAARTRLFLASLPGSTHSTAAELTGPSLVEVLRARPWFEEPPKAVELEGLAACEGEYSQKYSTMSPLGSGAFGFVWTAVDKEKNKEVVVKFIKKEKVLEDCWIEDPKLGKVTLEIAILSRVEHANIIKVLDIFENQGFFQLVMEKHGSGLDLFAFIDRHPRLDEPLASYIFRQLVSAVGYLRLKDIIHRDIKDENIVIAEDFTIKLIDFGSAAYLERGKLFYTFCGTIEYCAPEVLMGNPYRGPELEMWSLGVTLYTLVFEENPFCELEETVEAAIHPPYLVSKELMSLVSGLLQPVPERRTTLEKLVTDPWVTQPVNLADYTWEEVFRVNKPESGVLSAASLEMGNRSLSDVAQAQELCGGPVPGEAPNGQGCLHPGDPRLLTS
On to `O=c1cc(-c2cccc3c2Sc2ccccc2S3)oc(N2CCOCC2)c1`, for which the residual activity was determined as 109%.
The same measure for `COc1ccc(CNc2nc(N(CCO)CCO)nc3c2ncn3C(C)C)cc1`: 117%; for `Oc1c2ccccc2c2c3c(cccc13)N=N2`: 125%.
With `Oc1n[nH]c2nnc(-c3c(-c4ccccc4)nn4ccccc34)cc12` the figure was 100%; with `CO[C@@H]1[C@H](N(C)C(=O)c2ccccc2)C[C@H]2O[C@]1(C)n1c3ccccc3c3c4c(c5c6ccccc6n2c5c31)C(=O)NC4`, 85%.
As for `O=C1NC(=O)c2cc(Nc3ccc(F)cc3)c(Nc3ccc(F)cc3)cc21`, the residual activity is 105%.
Regarding `Nc1ncnc2c1c(-c1ccc(Oc3ccccc3)cc1)cn2C1CCCC1`, the residual activity worked out at 108%.
Regarding `N#C/C(=C(\N)Sc1ccc(N)cc1)c1ccccc1C(F)(F)F`, the residual activity was found to be 122%.
With `CCN(CC)CCNC(=O)c1c(C)[nH]c(/C=C2\C(=O)Nc3ccc(Cl)cc32)c1C` the figure was 70%.
The same measure for `Nc1cccc(-c2cc3c(Oc4cccc(O)c4)ncnc3[nH]2)c1`: 123%; for `Cc1nc(-c2ccccc2)c(-c2ccncc2)o1`: 128%.
The same measure for `CCC(=O)Nc1ccc2ncnc(Nc3cccc(Br)c3)c2c1`: 85%.
As to `N#Cc1cnc2cnc(NCc3cccnc3)cc2c1Nc1ccc(F)c(Cl)c1`, the residual activity was determined as 80%.
In the case of `CC(C)n1cnc2/c(=N/c3cccc(Cl)c3)nc(NCCO)[nH]c21`, the residual activity is 113%.
With `c1ccc(-c2n[nH]cc2-c2ccnc3ccccc23)nc1` the figure was 95%; with `Cn1cnc2cc3c(Nc4cccc(Br)c4)ncnc3cc21`, 82%; with `CCOc1cc2ncnc(Nc3cccc(Br)c3)c2cc1OCC`, 79%.
For the molecule `O=C1Nc2ccc(Br)cc2/C1=C\c1cc2c([nH]1)CCCC2`, the residual activity is 129%.
`Cc1cc(Nc2nc(-c3ccccc3)nc3ccccc23)n[nH]1`: the residual activity turned out to be 108%.
For `COc1cc2nccc(Oc3ccc(NC(=O)Nc4cc(C)on4)c(Cl)c3)c2cc1OC`, the residual activity is 100%.
Take `O=Nc1c(-c2c(O)[nH]c3ccccc23)[nH]c2ccccc12`: the residual activity came to 112%.
With `COc1ccc(C(=O)Nc2sc3c(c2C(N)=O)CCCC3)cc1OC` the figure was 95%; with `CSc1nc(-c2ccc(F)cc2)c(-c2ccnc(NC(C)c3ccccc3)c2)[nH]1` (centres undefined), 95%.
The same measure for `Cn1sc(=O)n(Cc2ccccc2)c1=O`: 100%; for `O=C1Nc2ccccc2/C1=C\c1c(Cl)[nH]c2ccccc12`: 99%.
On to `CNc1cc2c(Nc3cccc(Br)c3)ncnc2cn1`, for which the residual activity was 128%.
The same measure for `O=S(=O)(NCCNC/C=C/c1ccc(Br)cc1)c1cccc2cnccc12`: 141%; for `O=C1NC(=O)/C(=C\c2ccc3nccnc3c2)S1`: 87%.
With `O=c1cc(N2CCOCC2)oc2c(-c3ccccc3)cccc12` the figure was 125%; with `O=C1NC(=O)/C(=C/c2ccc3c(c2)OC(F)(F)O3)S1`, 81%; with `O=C1c2ccccc2-[n+]2ccc3c([nH]c4ccccc43)c21`, 147%.
With `CCN(CC)CCCCN1c2ccccc2Oc2ccc(Cl)cc21` the figure was 88%; with `COc1ccc(S(=O)(=O)N(CCO)c2ccccc2CN(C)C/C=C/c2ccc(Cl)cc2)cc1`, 116%; with `CC(C)N(CCC(=O)c1ccc2ccccc2c1)Cc1ccccc1`, 126%.
For `Oc1ccc(-c2nc(-c3ccc(F)cc3)c(-c3ccncc3)[nH]2)cc1`, the residual activity was found to be 92%.
For the molecule `CC(=O)O/N=C1\C(=C2\C(=O)Nc3cc(Br)ccc32)Nc2ccccc21`, the residual activity is 93%.
Regarding `O=c1cc(N2CCOCC2)oc2c1ccc1ccccc12`, the residual activity came out at 141%.
The same measure for `CN([C@@H](Cc1ccc(OS(=O)(=O)c2cccc3cnccc23)cc1)C(=O)N1CCN(c2ccccc2)CC1)S(=O)(=O)c1cccc2cnccc12`: 79%; for `O=C(Nc1cccc(Nc2cc(Nc3cccc(C(F)(F)F)c3)ncn2)c1)C1CC1`: 92%.

One may read the residual activity as the signal under treatment as a percentage of the control signal.

The values are drawn from ChEMBL document CHEMBL2218924, “A broad activity screen in support of a chemogenomic map for kinase signalling research and drug discovery” (Biochem J, 2013).
